Source: the supplement of paper PMC11006884
The full data set covers some 6,500 targets. This sample favours those with a hit. About 2% of all pairs of compound and target were hits. Values without a mark were called inactive.

compound: COC(=O)C#Cc1ccccc1 [methyl 3-phenylpropiolate]; assay: log2 ratio of iodoacetamide-alkyne labeling of the cysteine site, DMSO over compound (competition); higher = stronger covalent engagement of the cysteine by the compound, active = 1 or more; conditions: 500 µM; treatment time 1 h; system: HEK293T cell lysate
In short: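 The log2 competition ratio per cysteine is defined as mean reporter intensity in control channels over mean reporter intensity in compound channels. Lysate from HEK293T cells (2 mg/mL) received electrophile (500 µM) or vehicle for 1 h at ambient temperature, followed by iodoacetamide alkyne for 1 h. Samples were clicked to sCIP-TMT reagents, pooled, trypsin-digested overnight at 37 °C, streptavidin-enriched, acid-eluted and run on Orbitrap Eclipse LC-MS/MS with FAIMS, with quantification in FragPipe. Three replicates with duplicate channels were used, and any cysteine quantified in only one replicate was excluded.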

Sequence of UniProt Q6ZU80 (Q6ZU80 whole entry): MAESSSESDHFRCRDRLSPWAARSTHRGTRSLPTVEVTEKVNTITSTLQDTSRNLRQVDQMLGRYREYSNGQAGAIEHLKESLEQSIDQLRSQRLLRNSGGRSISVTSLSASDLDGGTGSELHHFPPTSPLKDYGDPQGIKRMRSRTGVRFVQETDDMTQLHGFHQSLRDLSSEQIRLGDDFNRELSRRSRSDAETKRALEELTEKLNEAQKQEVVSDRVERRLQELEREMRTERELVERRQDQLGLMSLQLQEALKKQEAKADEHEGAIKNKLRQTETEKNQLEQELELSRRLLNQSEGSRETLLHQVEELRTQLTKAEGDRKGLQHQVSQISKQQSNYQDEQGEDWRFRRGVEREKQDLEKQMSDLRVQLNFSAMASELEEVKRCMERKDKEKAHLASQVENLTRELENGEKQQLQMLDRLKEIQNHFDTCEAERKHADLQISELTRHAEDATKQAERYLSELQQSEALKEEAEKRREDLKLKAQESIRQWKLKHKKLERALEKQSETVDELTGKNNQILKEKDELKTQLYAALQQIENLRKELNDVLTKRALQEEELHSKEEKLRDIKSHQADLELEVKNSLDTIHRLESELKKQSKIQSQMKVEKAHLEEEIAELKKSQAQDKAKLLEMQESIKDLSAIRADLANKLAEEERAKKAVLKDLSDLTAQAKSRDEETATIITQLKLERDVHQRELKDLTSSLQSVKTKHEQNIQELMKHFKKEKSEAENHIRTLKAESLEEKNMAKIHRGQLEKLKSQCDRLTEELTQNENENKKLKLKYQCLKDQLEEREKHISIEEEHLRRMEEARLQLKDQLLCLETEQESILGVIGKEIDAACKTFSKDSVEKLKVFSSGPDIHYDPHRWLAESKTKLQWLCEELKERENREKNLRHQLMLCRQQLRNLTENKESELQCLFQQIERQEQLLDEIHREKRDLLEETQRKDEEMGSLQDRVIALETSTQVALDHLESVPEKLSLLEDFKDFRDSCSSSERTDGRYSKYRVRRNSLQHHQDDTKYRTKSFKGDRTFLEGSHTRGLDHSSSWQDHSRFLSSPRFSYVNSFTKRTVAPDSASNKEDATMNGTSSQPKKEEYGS
Sequence of UniProt Q8WYP5 (Q8WYP5 whole entry, looked up): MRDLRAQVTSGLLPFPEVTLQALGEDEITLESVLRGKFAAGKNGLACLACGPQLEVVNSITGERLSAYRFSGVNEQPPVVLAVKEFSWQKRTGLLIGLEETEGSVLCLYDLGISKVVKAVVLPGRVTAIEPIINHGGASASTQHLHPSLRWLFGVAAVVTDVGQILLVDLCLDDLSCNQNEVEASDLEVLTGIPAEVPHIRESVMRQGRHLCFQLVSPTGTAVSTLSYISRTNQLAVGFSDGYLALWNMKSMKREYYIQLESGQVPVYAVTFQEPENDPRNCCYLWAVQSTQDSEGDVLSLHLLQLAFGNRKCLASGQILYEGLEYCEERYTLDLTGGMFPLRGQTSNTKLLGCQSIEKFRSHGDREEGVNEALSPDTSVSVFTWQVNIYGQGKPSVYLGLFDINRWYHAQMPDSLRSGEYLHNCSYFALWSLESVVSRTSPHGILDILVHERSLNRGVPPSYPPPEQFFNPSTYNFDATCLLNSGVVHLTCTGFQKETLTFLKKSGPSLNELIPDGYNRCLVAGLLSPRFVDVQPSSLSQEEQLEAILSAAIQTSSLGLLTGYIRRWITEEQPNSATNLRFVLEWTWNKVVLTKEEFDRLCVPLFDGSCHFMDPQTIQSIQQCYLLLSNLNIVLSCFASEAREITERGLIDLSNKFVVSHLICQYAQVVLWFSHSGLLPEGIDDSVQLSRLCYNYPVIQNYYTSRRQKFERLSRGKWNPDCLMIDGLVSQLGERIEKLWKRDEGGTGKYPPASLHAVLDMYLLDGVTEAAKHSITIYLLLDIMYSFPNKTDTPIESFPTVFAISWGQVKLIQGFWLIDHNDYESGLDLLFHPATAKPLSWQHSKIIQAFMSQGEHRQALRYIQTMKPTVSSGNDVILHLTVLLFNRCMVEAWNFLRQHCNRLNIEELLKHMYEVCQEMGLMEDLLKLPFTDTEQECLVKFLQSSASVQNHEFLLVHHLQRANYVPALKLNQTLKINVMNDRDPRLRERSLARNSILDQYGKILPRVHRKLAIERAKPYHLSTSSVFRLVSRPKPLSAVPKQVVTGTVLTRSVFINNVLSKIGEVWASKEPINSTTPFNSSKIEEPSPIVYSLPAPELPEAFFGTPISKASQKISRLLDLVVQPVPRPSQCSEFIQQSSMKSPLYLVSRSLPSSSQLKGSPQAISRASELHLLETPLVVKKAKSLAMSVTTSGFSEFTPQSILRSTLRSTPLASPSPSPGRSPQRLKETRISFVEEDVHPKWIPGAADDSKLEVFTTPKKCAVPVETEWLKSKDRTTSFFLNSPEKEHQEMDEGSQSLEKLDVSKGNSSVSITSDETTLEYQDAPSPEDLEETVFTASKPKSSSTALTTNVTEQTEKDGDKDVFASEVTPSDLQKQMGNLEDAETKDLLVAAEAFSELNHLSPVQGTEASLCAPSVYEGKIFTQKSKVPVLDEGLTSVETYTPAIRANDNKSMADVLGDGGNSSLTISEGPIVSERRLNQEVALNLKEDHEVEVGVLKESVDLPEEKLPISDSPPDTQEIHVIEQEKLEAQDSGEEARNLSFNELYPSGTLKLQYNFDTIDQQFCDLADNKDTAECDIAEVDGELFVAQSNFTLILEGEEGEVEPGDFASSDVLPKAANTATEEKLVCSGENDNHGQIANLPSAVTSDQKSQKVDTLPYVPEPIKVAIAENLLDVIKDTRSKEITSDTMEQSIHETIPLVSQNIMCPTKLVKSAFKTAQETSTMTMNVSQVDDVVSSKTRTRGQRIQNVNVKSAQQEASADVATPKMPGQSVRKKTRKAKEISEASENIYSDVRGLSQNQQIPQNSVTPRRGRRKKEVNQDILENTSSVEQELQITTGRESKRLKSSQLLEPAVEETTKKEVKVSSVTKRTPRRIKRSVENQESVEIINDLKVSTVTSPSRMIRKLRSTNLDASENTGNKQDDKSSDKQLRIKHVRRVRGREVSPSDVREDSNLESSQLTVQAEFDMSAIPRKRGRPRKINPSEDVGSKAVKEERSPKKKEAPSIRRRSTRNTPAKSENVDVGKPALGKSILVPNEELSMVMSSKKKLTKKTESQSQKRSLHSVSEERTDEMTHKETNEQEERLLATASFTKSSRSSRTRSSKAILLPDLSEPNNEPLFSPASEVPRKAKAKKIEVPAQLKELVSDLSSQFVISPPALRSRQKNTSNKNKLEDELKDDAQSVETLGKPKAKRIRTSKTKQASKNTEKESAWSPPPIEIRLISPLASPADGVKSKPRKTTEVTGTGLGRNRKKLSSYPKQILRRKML
Sequence of UniProt Q86U28 (Q86U28 whole entry, looked up): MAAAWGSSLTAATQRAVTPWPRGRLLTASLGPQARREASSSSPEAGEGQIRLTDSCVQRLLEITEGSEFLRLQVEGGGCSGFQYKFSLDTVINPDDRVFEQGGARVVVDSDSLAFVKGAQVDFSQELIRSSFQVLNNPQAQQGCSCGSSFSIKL
Sequence of UniProt Q99798 (Q99798 whole entry, looked up): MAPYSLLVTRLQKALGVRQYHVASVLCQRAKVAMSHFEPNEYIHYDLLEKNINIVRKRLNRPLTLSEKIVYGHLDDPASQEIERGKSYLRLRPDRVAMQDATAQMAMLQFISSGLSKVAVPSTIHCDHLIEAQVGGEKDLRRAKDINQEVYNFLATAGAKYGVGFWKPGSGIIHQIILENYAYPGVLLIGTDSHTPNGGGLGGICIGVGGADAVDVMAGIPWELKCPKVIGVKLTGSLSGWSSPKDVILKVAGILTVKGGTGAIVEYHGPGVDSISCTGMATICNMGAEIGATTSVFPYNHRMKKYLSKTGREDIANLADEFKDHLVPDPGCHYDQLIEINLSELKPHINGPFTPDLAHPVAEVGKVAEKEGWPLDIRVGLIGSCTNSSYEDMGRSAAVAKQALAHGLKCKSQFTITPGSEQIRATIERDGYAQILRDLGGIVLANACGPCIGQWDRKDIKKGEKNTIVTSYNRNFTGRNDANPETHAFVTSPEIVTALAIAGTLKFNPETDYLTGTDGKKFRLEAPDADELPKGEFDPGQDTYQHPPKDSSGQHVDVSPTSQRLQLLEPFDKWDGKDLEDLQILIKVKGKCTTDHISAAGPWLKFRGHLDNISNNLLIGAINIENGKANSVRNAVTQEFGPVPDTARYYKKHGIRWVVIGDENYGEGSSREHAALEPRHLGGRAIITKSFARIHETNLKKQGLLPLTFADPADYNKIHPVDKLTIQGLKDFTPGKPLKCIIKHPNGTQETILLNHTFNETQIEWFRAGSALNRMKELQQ
Sequence of UniProt Q8TC07 (Q8TC07 whole entry): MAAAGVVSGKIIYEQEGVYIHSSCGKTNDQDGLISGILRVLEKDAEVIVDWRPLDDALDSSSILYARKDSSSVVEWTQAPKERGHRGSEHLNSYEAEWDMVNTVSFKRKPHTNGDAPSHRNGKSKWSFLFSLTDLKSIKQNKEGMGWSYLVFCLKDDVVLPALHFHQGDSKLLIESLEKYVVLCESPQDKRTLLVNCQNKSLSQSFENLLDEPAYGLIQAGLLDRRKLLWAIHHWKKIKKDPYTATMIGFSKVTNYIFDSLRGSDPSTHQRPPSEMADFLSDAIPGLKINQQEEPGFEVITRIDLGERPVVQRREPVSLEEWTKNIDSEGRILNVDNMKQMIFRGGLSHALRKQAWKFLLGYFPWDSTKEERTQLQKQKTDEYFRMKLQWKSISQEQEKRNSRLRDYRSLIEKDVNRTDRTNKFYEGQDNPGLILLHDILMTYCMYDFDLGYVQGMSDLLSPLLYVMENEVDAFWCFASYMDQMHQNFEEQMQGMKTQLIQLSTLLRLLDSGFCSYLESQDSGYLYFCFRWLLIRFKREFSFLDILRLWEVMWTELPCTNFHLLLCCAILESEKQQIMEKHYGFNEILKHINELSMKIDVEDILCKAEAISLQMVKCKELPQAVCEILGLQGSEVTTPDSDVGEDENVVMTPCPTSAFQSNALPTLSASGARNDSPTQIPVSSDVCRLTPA

| Target | log2 ratio of iodoacetamide-alkyne labeling |
| --- | --- |
| MARC1 C273 (UniProt Q5VT66) | 0.102 |
| ISCA2 C146 (UniProt Q86U28) | 1.59 (active) |
| ACO2 C385 (UniProt Q99798) | 1.66 (active) |
| KTN1 C1105 (UniProt Q86UP2) | 0.28 |
| FAF2 C194 (UniProt Q96CS3) | 0.689 |
| CEP128 C915 (UniProt Q6ZU80) | 0.335 |
| TBC1D15 C686 (UniProt Q8TC07) | 0.635 |
| PHIP C954 (UniProt Q8WWQ0) | 1.46 (active) |
| FIGNL1 C200 (UniProt Q6PIW4) | 1.08 (active) |
| AKAP1 C102 (UniProt Q92667) | 0.334 |
| UniProt Q8WUQ7_C699 | 0.0859 |
| AHCTF1 C521 (UniProt Q8WYP5) | 1.16 (active) |
